Results published in PubChem BioAssay (NCI).
This is part of a sample that, as a whole, favours compounds with a hit. Of some 83,000 tested, about 20% had one in any assay.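 Single-concentration screen, 48 h exposure, 96-well plates. Endpoint: percent growth. Below 10 = active.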 Unmarked numbers belong to inactive results. Active and inactive are the calls of the source.

Tests used:
Experiment in all cases: NCI-60 one-dose screen, 48 h (100 = growth as untreated, 0 = no growth, -100 = all killed)
Conditions in all cases: 10 µM unless noted
T-47D breast = tested on: T-47D breast
BT-549 breast = tested on: BT-549 breast
MDA-MB-435 melanoma = tested on: MDA-MB-435 melanoma
SW-620 colon = tested on: SW-620 colon
MCF7 breast = tested on: MCF7 breast
HCT-116 colon = tested on: HCT-116 colon
HCC-2998 colon = tested on: HCC-2998 colon
KM12 colon = tested on: KM12 colon

Compound | growth (T-47D breast) | growth (BT-549 breast) | growth (MDA-MB-435 melanoma) | growth (SW-620 colon) | growth (MCF7 breast) | growth (HCT-116 colon) | growth (HCC-2998 colon) | growth (KM12 colon)
COc1ccc2c(c1)c(-c1nnc(N)nc1-c1cn(C)c3ccccc13)cn2C | 82.3% | 108% | 91.6% | 94.6% | 79.5% | 89.2% | 102% | 94.6%
C/C=C/C=C1\C[C@H]2CO[C@H](O2)C1=O | 98.4% | 127% | 101% | 69.1% | 67.1% | 82.3% | 114% | 103%
COc1cc(C(=O)C[n+]2ccc3ccccc3c2)cc(OC)c1OC | 96.3% | 107% | 100% | 94% | 96.3% | 95.9% | 103% | 96.1%
Cc1cnc2nc(NN)[nH]n12 | 98.4% | 111% | 99.7% | 103% | 92.6% | 98.9% | 108% | 100%
CS(=O)(=O)c1nccc(-c2c(-c3ccc(F)c(OCc4ccccc4)c3)nc3sccn23)n1 | 18.5% | -0.34% (active) | 101% | 100% | 16.5% | 38% | 32.2% | 96.5%
Cc1ccc(-c2csc(N/N=C/c3nc4ccccc4n3C3CC3)n2)cc1 | -50.9% (active) | 73.1% | 92.4% | -72% (active) | 50.2% | 89.3% | 90% | 
CN(C)C(=O)C1=NC(CO)C(=O)N(c2ccc(Cl)cc2)N1 (centres undefined) | 98.6% | 99.2% | 106% | 103% | 95.6% | 88.3% | 109% | 98.2%
CCN1C(=O)N(CC)C2SC(N/N=C/c3ccc(F)cc3)=NC21 (centres undefined) | 64.8% | -28.4% (active) | -35.8% (active) | 20.8% | 17.5% | 13.7% | 14.1% | 11.1%
O=C(/C=C1\C=CN(CCCCO)c2ccccc21)n1ccc2ccccc21 | 99.6% | 112% | 106% | 104% | 95.8% | 108% | 112% | 100%
Clc1ccc(-c2csc(Nc3cccc(Nc4csc(-c5ccc(Cl)cc5)n4)c3)n2)cc1 | 26.8% | 112% | 88.6% | 86.6% | 60.7% | 67.2% | 89.3% | 67.6%
Cc1ccc(NC(=O)N[C@@H](Cc2cc(F)cc(F)c2)C(=O)NC2C(=O)N3CCC[C@H]3C(=O)N3CCCC[C@H]3C(=O)N[C@@H](C)C(=O)N3C[C@H](C)C[C@H]3C(=O)O[C@H]2C)c(F)c1 (some centres undefined) | 31.5% | 28.7% | 21.2% | 36.5% | 15.5% | 9.88% (active) | 23.9% | 38.7%
CCCCCCCCNC(=O)c1ccc(Cn2c(CCCC)nc3c(N)nc4ccccc4c32)cc1 | -38.2% (active) | 92.7% | -83.1% (active) | -39.6% (active) | -78% (active) | -84.2% (active) | 15.5% | 42.1%
COc1ccccc1/C=C/C=N/NC1=NC2C(S1)N(C)C(=O)N2c1ccccc1 (centres undefined) | 77.8% | 10% | -20.6% (active) | 17.7% | 13.4% | 3.81% (active) | 19.9% | 7.34% (active)
Cn1cc(-c2nn3cc(-c4cccnc4)nc3s2)c2ccccc21 | 27.7% | 22.2% | -39.1% (active) | 17.1% | 15.8% | 16.8% | 60.2% | 29.6%
O=C(NNc1nc2cc(F)ccc2n2cncc12)c1cnccn1 | 33.7% | 55% | 25% | 24.5% | 14.8% | 23% | 19.9% | 20.8%
CS(=O)(=O)c1ccc2c(c1)c1c(n2C(=O)c2ccc(Cl)cc2)CCCC1 | 18.1% | 33% | -24.3% (active) | 13.6% | 17.8% | 27.6% | 59.9% | 29.8%
O=C(O)c1ccc(-n2cc(CNc3ccc(F)cc3)c(-c3ccc(C(F)(F)F)cc3)n2)cc1 | 78.2% | 103% | 80.9% | 98.6% | 67.8% | 83.3% | 102% | 78.7%
COc1cc2cc(Oc3ccc(NC(=O)Nc4cc(C(F)(F)F)cc(C(F)(F)F)c4)cc3)c(C)nc2cc1OCCN(C)C | 106% | 114% | 106% | 106% | 93% | 110% | 103% | 104%
CC1(C)CC[C@]2(C(=O)O)CC[C@]3(C)C(=CCC4[C@@]5(C)C[C@@H](O)[C@@H]6OC(c7cccc([N+](=O)[O-])c7)OC[C@@]6(C)C5CC[C@]43C)C2C1 (some centres undefined) | 93.1% | 77.3% | 85.5% | 73.7% | 74.4% | 49.5% | 42% | 46.1%
CCC(CC)n1c(=O)c(SC2=NC3C(NN2)N(CC)C(=O)N3CC)c(C(=O)O)c2ccccc21 (centres undefined) | 68.4% | -21.6% (active) | 0.0073% (active) | 21.7% | 17.4% | 6.91% (active) | 24% | 20.7%
N#C/C(=C\c1ccc(Cl)cc1Cl)C(N)=O | 93.7% | 102% | 98.5% | 88.3% | 76.2% | 74% | 103% | 103%
COc1ccc([C@H]2c3[nH]c4ccccc4c3C[C@@H]3C(=O)N(C4CCN(Cc5ccccc5)CC4)CC(=O)N23)c(OC)c1 | 82.8% | 86.1% | 83.3% | 79.9% | 51.7% | 56.8% | 78.1% | 79.6%
O=C(Nc1cc(Cl)cc(Cl)c1)Nc1nc2ccc([N+](=O)[O-])cc2s1 | -13.4% (active) | -24% (active) | -6.04% (active) | 8.7% (active) | 2.98% (active) | 0.0425% (active) | 3.91% (active) | 3.63% (active)
IP(CCCSc1n(Cc2ccc3ccccc3c2)c(-c2ccccc2)c(-c2ccccc2)[n+]1Cc1ccc2ccccc2c1)(c1ccccc1)(c1ccccc1)c1ccccc1 | 2.62% (active) | 20% | 14.9% | 45.7% | 9.71% (active) | 14.1% | 24.3% | 4.9% (active)
c1ccc(-c2n(Cc3ccc4ccccc4c3)c3c4ccccc4c4ccccc4c3[n+]2Cc2ccc3ccccc3c2)cc1 | -41.7% (active) | -69.9% (active) | -85.4% (active) | -75.4% (active) | -75% (active) | -61.6% (active) | -90.8% (active) | -85.5% (active)
COc1ccc([C@H]2[C@H](O)C(=O)N2c2cc(OC)c(OC)c(OC)c2)cc1Cl | 69.9% | 1.85% (active) | -0.621% (active) | 17.8% | 9.61% (active) | 2.62% (active) | 13.8% | 11.3%
COc1ccc(/C(C)=C(\c2ccc(Cl)cc2)c2ccc(OCCN)cc2)cc1 | 95.2% | 91.7% | 76.9% | 36.4% | 72.4% | 42.3% | 30.2% | 78.2%
NS(=O)(=O)c1ccc(Nc2nc(N/N=C/c3ccc([N+](=O)[O-])cc3)nc(Nc3ccccc3)n2)cc1 | 14.1% | 18.5% | 33.2% | 18.2% | 9.76% (active) | 16.5% | 19.6% | 37.5%
O=C(/C=C/c1cn(-c2ccccc2)nc1-c1ccc(Cl)cc1)c1cc2ccccc2oc1=O | 44.1% | 92.5% | 57.6% | 74% | 33.9% | 25.4% | 102% | 80.3%
CN(C)c1ncc(/C=C2\SC(=S)N(Cc3ccccc3Cl)C2=O)s1 | 96.9% | 102% | 103% | 82.6% | 92.1% | 40.5% | 102% | 97.5%
